Screening data (PubChem BioAssay)
Lmaj promast – reduces viability of Leishmania major promastigotes. resazurin fluorescence viability. 200,000 tested, 9% active. AID 1063. inhibition, % at 10 µM; in the data active = inhibition above about 50%;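 also: promastigotes grown with compound for 44 hours at 28 °C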
Autophagy HCS – autophagy modulation, high-content screen; MEF GFP-LC3 puncta imaging; test concentration mostly 10 µM; calls only at 10 µM (by protocol); 190,000 tested, 0.98% active;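 active = percentage of spot-positive cells more than 3 SD above its plate mean, without a fluorescence outlier flag or 80% toxicity; inconclusive = no clear call, values can overlap the other calls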
HCT116 PTEN-null – PTEN-deleted cell growth suppression | HCT116 PTEN-null viability, CellTiter-Glo, 60 h; stronger effect = lower value | viability, % at 10 µM | 140,000 tested, 1.2% active;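 active = viability at or below a set limit, 4 SD under the median of all tested compounds, cut at about 3.7% in these data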;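 also: PTEN knockout HCT116 line with beta catenin targeted HCT116 as companion control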
HCT116 bCat-KO – beta-catenin-lacking colon tumor cell growth suppression | HCT116 beta-catenin knockout viability, CellTiter-Glo, 60 h; stronger effect = lower value | 140,000 tested, 1.5% active | viability, % at 10 µM;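 active = viability at or under a set limit, the compound median less 4 SD, cut at about 6% in these data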
Insulin prom up – MIN6 insulin promoter up-regulation | MIN6 insulin promoter-GFP reporter, high-content imaging; stronger effect = higher value | z-score at 5 µM | 190,000 tested, 0.3% active | AID 1625;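 active = z-score above 3 at 5 µM with at least 500 cells counted in the well; inconclusive = wells under 500 cells, flagged as cytotoxic or low count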
INS promoter inh – TRM-6 insulin promoter activity inhibition. TRM-6 cells (human fetal islet line), insulin promoter-eGFP reporter, imaging; reporter expression induced with tamoxifen. inhibition, % at 2 µM. 130,000 tested, 0.9% active;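 active = inhibition above the mean plus 3 SD, with well images judged a real hit on visual review, cut at about 60% in these data, passing the limit was not always enough; inconclusive = inhibition over the cutoff but images rejected on review; inactive = inhibition not above the cutoff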
Numbers stand for hits; - = inactive; ? = inconclusive; . = no result given; + = active, no number. Rows were chosen to be rich in hits. Some 9.6% of all compounds tested hit in one or more screens of this group.

SMILES	Lmaj promast	Autophagy HCS	HCT116 PTEN-null	HCT116 bCat-KO	Insulin prom up	INS promoter inh
Cn1c(SCC(=O)N2CCc3ccccc3C2)nnc1-c1ccncc1	-	-	-	-	-	-
Cc1c(Br)c([N+](=O)[O-])nn1C(C)C(=O)NCc1cccnc1 (centres undefined)	-	-	-	-	-	-
O=C(/C=C/c1ccc(OC2CSC2)cc1)c1ccc(Cl)cc1	54	-	-	-	-	-
COc1ccccc1CNC(=O)CCc1c(C)nc2cc(-c3ccccc3OC)nn2c1C	.	.	.	.	-	.
COc1ccc2c(C(=O)CN3CCSCC3)c[nH]c2c1	.	.	.	.	-	.
O=C(NCc1ccccc1)Nc1cccn(Cc2ccc(F)cc2)c1=O	-	-	-	-	-	-
C/C(=N\NC(=O)C(C)n1nc(C)c([N+](=O)[O-])c1C)c1ccccc1O (centres undefined)	-	-	-	6.1	-	-
CC(C)=CCN1CCN(Cc2nc(C(C)C)cs2)CC1CCO (centres undefined)	-	-	.	.	-	.
COc1ccccc1/C=C(/C(=O)OCC(N)=O)c1ccccc1	62.0	-	-	-	-	-
Cc1ccc(C)c(Cn2c(=O)n(CCC(=O)NCc3ccco3)c(=O)c3sccc32)c1	-	-	-	-	-	-
CCOc1ccccc1NC(=O)COC(=O)/C=C/c1ccc(OC)c(OC)c1	-	-	.	.	-	-
COc1ccc2nc(NC(=O)C3CCN(S(=O)(=O)c4cccs4)CC3)sc2c1	-	-	-	-	-	-
Cc1ccc(N2C(S)=C(C#N)C(=O)NC2c2cccs2)cc1 (centres undefined)	61	-	-	-	-	-
CCOc1ccccc1N1CC(C(=O)N2CCc3ccccc3C2)CC1=O (centres undefined)	-	-	-	-	-	-
Cc1cc(C(=O)N/N=C/c2sc(N3CCOCC3)nc2-c2ccccc2)c(C)o1	52	-	.	.	-	-
COc1ccccc1CNC(=O)C(Cc1c[nH]c2ccccc12)NC(=O)OCc1ccccc1 (centres undefined)	99	-	-	-	.	-
Cc1ccc(C(=O)c2sc(Nc3ccccc3)c(C#N)c2N)cc1	74	-	-	-	-	-
Cc1nn(-c2ccccc2)c(C)c1/C=N/NC(=O)CSc1nc2ccccc2c(=O)n1-c1ccc(Br)cc1	-	-	1.1	1.1	-	.
CCOc1ccc(NC2=NCC(=O)N2Cc2cccs2)cc1	-	-	-	-	4.8	-
CCN(CC)Cc1c(O)ccc2c([N+](=O)[O-])c(C)n(-c3ccc(OC)cc3)c12	68.7	-	-	-	.	77.8
O=C(Nc1ccc(OCC(=O)N2CCC(Cc3ccccc3)CC2)cc1)c1ccco1	51	-	-	-	-	-
O=C(/C=C/c1ccco1)c1ccc(NC(=O)C23CC4CC(CC(C4)C2)C3)cc1	59	-	-	-	-	.
CSC1=NC(C)(C)C=C(/C=C/c2ccc(Cl)cc2)N1	100	-	.	.	-	.
CN1/C(=C\C(=O)c2ccco2)C(C)(C)c2ccccc21	82.8	-	-	-	.	.
O=[N+]([O-])c1ccc(N=Nc2ccc(O)cc2O)cc1	-	-	2.4	1.9	-	-
SMILES	Lmaj promast	Autophagy HCS	HCT116 PTEN-null	HCT116 bCat-KO	Insulin prom up	INS promoter inh
COc1ccc(NC(=S)N2CCC(N(C)CC3CCCO3)CC2)cc1Cl (centres undefined)	95.3	-	-	-	-	-
O=C(COc1ccccc1-c1ccccc1)N/N=C/c1cccc2ccccc12	-	+	-	4.3	-	-
CCOC(=O)C1CCN(C(=O)Nc2ccc(OCc3ccccc3)cc2)CC1	.	.	.	.	-	.
CCOc1cc(S(=O)(=O)N(CC)CC)c(OCC)cc1-n1cnnn1	-	-	-	-	-	-
CCOC(=O)c1c2c3c(c(Cl)ccc3[nH]c1=O)C(=O)c1ccccc1-2	-	-	.	.	-	.
O=[N+]([O-])c1ccc(N2CCN(S(=O)(=O)c3ccc(Cl)cc3)CC2)cc1NCC1CCCO1 (centres undefined)	-	+	-	-	-	-
COc1ccc(-c2noc(CSc3nnc(-c4ccncc4)n3-c3ccc(F)cc3)n2)cc1OC	71.7	-	-	-	-	-
CS(=O)(=O)N1CCC(c2noc(-c3ccc(C(F)(F)F)cc3)n2)CC1	-	-	-	-	-	-
CCCNC(=O)c1csc2c1CCCCC2	-	-	-	-	-	-
Fc1ccccc1-c1nc2ncccc2o1	-	-	.	.	-	-
CC1CN(CCCOc2ccccc2[N+](=O)[O-])CC(C)O1 (centres undefined)	90	-	-	-	-	-
CCN(CC)c1cccc(OCC(=O)N(C)CCC#N)c1	-	+	-	-	-	.
CCN(CC)C(C)C#CCC(c1ccccc1)c1ccccc1 (centres undefined)	.	.	.	.	-	.
CC12CCC(C(=O)Nc3ccccc3N3CCOCC3)(CC1=O)C2(C)C (centres undefined)	-	-	-	-	-	-
O=C(CSc1nc2ccccc2c(=O)n1CCCN1CCOCC1)N1CCN(c2ccccc2)CC1	-	+	.	.	-	.
COc1cc(CNCCc2c[nH]c3ccccc23)ccc1OCc1ccc(F)cc1	100	-	2.0	1.5	-	-
Cc1nc2ccc(NC(=O)c3ccc(Cl)c(S(=O)(=O)N(C)c4ccccc4)c3)cc2s1	100	-	-	-	-	-
CC(=O)Nc1ccc(OS(=O)(=O)c2c(C)cc(C)cc2C)cc1	80.3	-	.	.	-	-
c1ccc2c(c1)CCN(c1ncnc3c1[nH]c1ccccc13)C2	.	.	-	-	?	.
Oc1c(C(Nc2cccc(C(F)(F)F)c2)c2ccncc2)ccc2cccnc12 (centres undefined)	100.1	-	.	.	-	.
C/C(=N\O)c1ccc(Cl)c(Cl)c1	.	.	.	.	-	.
Cc1ccc(C(=O)Oc2ccc(/C=N/NC(N)=O)cc2)cc1	-	-	.	.	-	.
CCOC(=O)c1nnn(CC(=O)N2N=C(c3cccc4ccccc34)CC2c2ccccc2)c1C(=O)OCC (centres undefined)	52	-	-	-	.	-
Cc1cnc(NC(=O)c2c(O)c3cccc4c3n(c2=O)CCC4)s1	-	-	-	-	-	.
CSC1=NC(C)(C)C=C(/C=C/c2ccc(Cl)cc2Cl)N1	72	-	.	.	-	-
SMILES	Lmaj promast	Autophagy HCS	HCT116 PTEN-null	HCT116 bCat-KO	Insulin prom up	INS promoter inh
Cc1cccc(C(C)C)c1-n1nnnc1-c1ccccc1	-	-	-	-	-	.
C=CCOc1ccccc1CNCc1ccc(F)cc1	57	-	.	.	-	-
O=C(C1CCCCN1S(=O)(=O)c1ccccc1[N+](=O)[O-])N1CCOCC1 (centres undefined)	-	-	.	.	-	-
O=C(Nc1cc(C(F)(F)F)ccc1N1CCOCC1)c1ccco1	-	-	-	-	-	-
O=C(O)C1CC=CCC1C(=O)Nc1cccnc1 (centres undefined)	-	-	.	.	-	-
Cc1ccccc1Nc1nc(NCc2ccco2)c2ccccc2n1	100	-	.	.	.	.
Cc1cc(NC2C3CC4CC(C3)CC2C4)n2ncnc2n1 (centres undefined)	-	-	-	-	.	.
O=S(=O)(Nc1ncccn1)c1ccc(NS(=O)(=O)c2cc(Cl)ccc2Cl)cc1	-	-	.	.	-	-
CSc1ncccc1C(=O)NCC12CC3CC(CC(C3)C1)C2	-	-	.	.	-	-
O=C(c1ccncc1)c1ccc(N2CCN(C3CC(=O)N(Cc4ccccc4)C3=O)CC2)cc1 (centres undefined)	98	-	-	-	-	-
COCCCn1c(SCC(=O)Nc2ccc(C)cc2)nc2ccccc2c1=O	-	-	.	.	-	-
Cc1ccc(S(=O)(=O)N2CCN(CC(=O)NC3CCCc4ccccc43)CC2)cc1C (centres undefined)	98	-	-	-	-	-
COc1ccccc1NC(=O)/C(C#N)=C/C=C/c1ccco1	-	+	-	-	.	-
